Results on six compounds are retold here after PubChem BioAssay.

Calls of active or inactive are those of the source.

For assay [1], the system named is Plasmodium falciparum Sir2 (PF13_0152, Sir2A). Briefly: pfSir2 binders on small-molecule microarrays, primary screen, biochemical, small-molecule microarray, 635 nm fluorescence (AID 1098).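 Also: score merges spot fluorescence intensity with its signal-to-noise ratio.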 As to conditions: small-molecule microarray binding, fluorescence 635 nm; higher = more signal.
Assay [2] can be described thus: small-molecule microarray binders of probe aDKK1, primary screen, biochemical, biotinylated probe, 635/667 nm fluorescence (AID 1099).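 Also: score merges 667nm spot fluorescence with signal to noise across triplicate slides.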 As to conditions: higher = more signal.
Assay [3] is described as follows: small-molecule microarray binders of probe aCHRDL2, primary screen, biochemical, biotinylated probe, 635/667 nm fluorescence (AID 1100). The conditions noted are these: higher = more signal.
Assay [4] is described as follows: splicing luciferase reporter signal modulators, primary screen, spliceosome inhibition project, cell-based, HEK293, splice +/- reporter (AID 1101).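 Also: HEK293 cells carrying a splicing-competent luciferase reporter gene; test concentration not given here.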 As to conditions: luminescence, 24 h, higher = more signal, called active from +8 up or from −8 down.
Assay [5] concerns the target Fibroblast growth factor 10 (Homo sapiens) (UniProt O15520). Nature of the assay: FGF10 binders on small-molecule microarrays, primary screen, biochemical, small-molecule microarray, 635 nm fluorescence (AID 1102). As to conditions: FGF10 binding, fluorescence 635 nm, higher = more signal.
Assay [6] relates to glycogen synthase kinase-3 (GSK3A per assay name; protocol says GSK3B). Nature of the assay: GSK3 binders on small-molecule microarrays, primary screen, biochemical, small-molecule microarray, 635 nm fluorescence, GSK3A (AID 1103). Also: the record names both GSK3A and GSK3B. The conditions noted are these: small-molecule microarray binding, fluorescence 635 nm; higher = more signal.
Assay [7] has as its target Epidermal growth factor receptor (Homo sapiens) (UniProt P00533). Briefly: EGFR binders on small-molecule microarrays, primary screen, biochemical, small-molecule microarray, 635 nm fluorescence (AID 1104).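 Also: score merges 667 nm emission intensity with spot signal to noise over triplicate slides.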 As to conditions: EGFR binding, higher = more signal.
Assay [8] deals with Follistatin-related protein 3 (Homo sapiens) (UniProt O95633). Briefly: FSTL3 binders on small-molecule microarrays, primary screen, biochemical, small-molecule microarray, 635 nm fluorescence (AID 1105).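 Also: score merges emission near 667 nm and signal to noise per printed spot across three slides.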 The conditions noted are these: FSTL3 binding, higher = more signal.
Follistatin-related protein 3 (Homo sapiens), sequence (O95633 whole entry, looked up): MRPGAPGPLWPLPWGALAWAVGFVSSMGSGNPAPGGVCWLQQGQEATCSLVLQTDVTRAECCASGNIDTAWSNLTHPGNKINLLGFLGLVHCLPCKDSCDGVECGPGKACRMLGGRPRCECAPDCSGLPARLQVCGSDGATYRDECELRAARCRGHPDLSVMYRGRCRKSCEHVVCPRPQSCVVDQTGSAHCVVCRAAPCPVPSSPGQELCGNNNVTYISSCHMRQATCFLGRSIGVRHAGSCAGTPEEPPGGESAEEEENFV
Assay [9] deals with Dickkopf-related protein 1 (Homo sapiens) (UniProt O94907). Briefly: DKK1 binders on small-molecule microarrays, primary screen, biochemical, small-molecule microarray, 635 nm fluorescence scan (AID 1106).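 Also: score merges emission near 667 nm with signal to noise over three replicate slides.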 As to conditions: DKK1 binding, higher = more signal.
Dickkopf-related protein 1 (Homo sapiens), sequence (O94907 whole entry, looked up): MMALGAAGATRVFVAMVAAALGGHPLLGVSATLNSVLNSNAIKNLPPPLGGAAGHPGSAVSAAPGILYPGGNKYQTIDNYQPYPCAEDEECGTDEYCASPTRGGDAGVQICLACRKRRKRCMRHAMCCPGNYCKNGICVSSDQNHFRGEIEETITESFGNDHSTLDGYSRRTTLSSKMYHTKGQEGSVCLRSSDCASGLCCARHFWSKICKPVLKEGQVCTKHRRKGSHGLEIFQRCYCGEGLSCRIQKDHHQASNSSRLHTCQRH
The subject of assay [10] is Inhibin beta A chain (activin A). Briefly: INHBA (activin A) binders on microarrays, primary screen, biochemical, small-molecule microarray, 635 nm fluorescence scan (AID 1107).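 Also: mouse activin A protein probed at 4.33 µg/mL on printed slides; score merges bound-protein fluorescence near 667 nm with spot signal-to-noise.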 The conditions noted are these: small-molecule microarray binding, higher = more signal.
Assay [11] has as its system Human papillomavirus type 1a protein E7 (residues 44-93). Nature of the assay: HPV1a E7 fragment binders on microarrays, primary screen, biochemical, small-molecule microarray, residues 44-93, 635 nm fluorescence (AID 1108).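 Also: E7 fragment applied at 1 µg/mL in TBST for 1 h at 4 C; score combines spot fluorescence with its signal to noise ratio.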 As to conditions: small-molecule microarray binding, fluorescence 635 nm; higher = more signal.
The nature of assay [12]: modulators of HCV replicon luciferase signal, primary screen, HCV replication inhibitor project, Huh7 cells, luciferase reporter (AID 1109).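 Also: huh7 hepatoma cells harbouring a luciferase neomycin HCV replicon reporter; luciferase luminescence as measure of HCV replicon replication; test concentration not given here.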 As to conditions: 48 h, higher = more signal. Background: A replicon is a self-replicating genome or part of one, used to study replication in cells.
The target in assay [13] is Left-right determination factor 2 (Homo sapiens) (UniProt O00292). Nature of the assay: LEFTY2 binders on small-molecule microarrays, primary screen, biochemical, small-molecule microarray, 635 nm fluorescence scan (AID 1110). As to conditions: LEFTY2 binding, higher = more signal.
Left-right determination factor 2 (Homo sapiens), sequence (O00292 whole entry, looked up): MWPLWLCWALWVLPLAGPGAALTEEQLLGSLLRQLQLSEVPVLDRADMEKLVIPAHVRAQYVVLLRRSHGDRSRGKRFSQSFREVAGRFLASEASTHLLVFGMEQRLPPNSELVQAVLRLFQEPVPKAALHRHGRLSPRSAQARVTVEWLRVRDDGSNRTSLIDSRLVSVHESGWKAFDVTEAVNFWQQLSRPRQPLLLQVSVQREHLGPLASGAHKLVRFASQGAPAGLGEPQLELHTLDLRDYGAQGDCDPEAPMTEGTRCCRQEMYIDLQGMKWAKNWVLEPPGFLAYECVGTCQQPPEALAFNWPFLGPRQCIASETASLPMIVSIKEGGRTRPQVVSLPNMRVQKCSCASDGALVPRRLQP
Assay [14] addresses Calmodulin-1 (Homo sapiens) (UniProt P0DP23). Briefly: CALM1 binders on microarrays, EGTA buffer, profiling panel, biochemical, small-molecule microarray, Cy5-labelled CALM1 (AID 1111).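 Also: labelled calmodulin applied in Tris saline Tween buffer holding calcium plus EGTA and DTT.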 The conditions noted are these: Cy5-CALM1 binding fluorescence, higher = more signal.
Assay [15] shares this target. Briefly: calcium-bound CALM1 binders on microarrays, profiling panel, artefact control for SMM control-protein annotation, biochemical, small-molecule microarray, Cy5-labelled CALM1, plus calcium (AID 1112).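 Also: score merges spot fluorescence with signal to noise from triplicate slides.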 As to conditions: Cy5-CALM1 binding fluorescence, higher = more signal.
A short description of assay [16]: small-molecule microarray binders of probe aWnt5a, primary screen, biochemical, biotinylated probe, 635/667 nm fluorescence (AID 1113).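 Also: score merges 667 nm fluorescence intensity with signal-to-noise per printed feature.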 The conditions noted are these: higher = more signal.
The nature of assay [17]: small-molecule microarray binders of probe aShh, primary screen, biochemical, biotinylated probe, 635/667 nm fluorescence (AID 1114).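 Also: probe is biotin-labelled aShh protein from a stem cell growth factor screen; measures binding of labelled protein to compounds printed on the slide; score merges feature fluorescence at 667 nm with signal-to-noise.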 As to conditions: higher = more signal.
Assay [18] is described as follows: small-molecule microarray binders of probe aNog, primary screen, biochemical, biotinylated probe, 635/667 nm fluorescence (AID 1115).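 Also: probe is biotinylated aNog protein used at 0.15 µg/mL for 1 h at 4 C; z-score combines 667 nm fluorescence of each spot with its signal to noise.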 The conditions noted are these: higher = more signal.
In assay [19] the target is Torsin-1A-interacting protein 1 (Homo sapiens) (UniProt Q5JTV8). Nature of the assay: LAP1 binders from COS7 cell lysate, primary screen, small-molecule microarray, 635/667 nm fluorescence (AID 1116). As to conditions: COS7-hLAP1 lysate binding, 635 nm fluorescence, higher = more signal.
Torsin-1A-interacting protein 1 (Homo sapiens), sequence (Q5JTV8 whole entry, looked up): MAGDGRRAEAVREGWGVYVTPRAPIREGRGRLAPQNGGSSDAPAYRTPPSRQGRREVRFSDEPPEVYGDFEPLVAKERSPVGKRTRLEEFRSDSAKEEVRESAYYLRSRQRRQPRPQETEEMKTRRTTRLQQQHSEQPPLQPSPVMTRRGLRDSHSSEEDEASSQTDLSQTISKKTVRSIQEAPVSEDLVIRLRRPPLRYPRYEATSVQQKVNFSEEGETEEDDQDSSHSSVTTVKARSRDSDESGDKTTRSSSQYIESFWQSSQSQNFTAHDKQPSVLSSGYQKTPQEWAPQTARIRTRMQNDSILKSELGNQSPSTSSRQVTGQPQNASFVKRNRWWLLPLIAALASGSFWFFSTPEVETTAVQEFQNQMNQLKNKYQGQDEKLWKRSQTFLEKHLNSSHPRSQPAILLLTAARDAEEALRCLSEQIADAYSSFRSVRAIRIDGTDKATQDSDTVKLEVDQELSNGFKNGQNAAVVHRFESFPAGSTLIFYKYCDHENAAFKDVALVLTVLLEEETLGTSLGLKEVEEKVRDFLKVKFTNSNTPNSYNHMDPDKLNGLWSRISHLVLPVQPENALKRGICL
In assay [20] the target is Alpha-bungarotoxin (Bungarus multicinctus) (UniProt P60615). Briefly: alpha-bungarotoxin binders on microarray, profiling panel, artefact control for SMM control protein annotation, biochemical, small-molecule microarray, Alexa647 label, 635/667 nm fluorescence (AID 1117). The conditions noted are these: alpha-BTX-A647 binding fluorescence, higher = more signal.
Alpha-bungarotoxin (Bungarus multicinctus), sequence (P60615 whole entry, looked up): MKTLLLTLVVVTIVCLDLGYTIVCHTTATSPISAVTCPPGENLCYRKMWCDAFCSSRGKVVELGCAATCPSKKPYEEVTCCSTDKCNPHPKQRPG

Fibroblast growth factor 10 (Homo sapiens), sequence (O15520 whole entry, looked up): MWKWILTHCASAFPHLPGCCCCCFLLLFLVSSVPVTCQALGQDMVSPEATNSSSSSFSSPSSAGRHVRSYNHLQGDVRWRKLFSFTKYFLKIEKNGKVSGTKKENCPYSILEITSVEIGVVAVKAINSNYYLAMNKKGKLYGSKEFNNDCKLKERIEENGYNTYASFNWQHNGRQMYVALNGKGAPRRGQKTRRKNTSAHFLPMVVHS
Epidermal growth factor receptor (Homo sapiens), sequence (P00533 whole entry, looked up): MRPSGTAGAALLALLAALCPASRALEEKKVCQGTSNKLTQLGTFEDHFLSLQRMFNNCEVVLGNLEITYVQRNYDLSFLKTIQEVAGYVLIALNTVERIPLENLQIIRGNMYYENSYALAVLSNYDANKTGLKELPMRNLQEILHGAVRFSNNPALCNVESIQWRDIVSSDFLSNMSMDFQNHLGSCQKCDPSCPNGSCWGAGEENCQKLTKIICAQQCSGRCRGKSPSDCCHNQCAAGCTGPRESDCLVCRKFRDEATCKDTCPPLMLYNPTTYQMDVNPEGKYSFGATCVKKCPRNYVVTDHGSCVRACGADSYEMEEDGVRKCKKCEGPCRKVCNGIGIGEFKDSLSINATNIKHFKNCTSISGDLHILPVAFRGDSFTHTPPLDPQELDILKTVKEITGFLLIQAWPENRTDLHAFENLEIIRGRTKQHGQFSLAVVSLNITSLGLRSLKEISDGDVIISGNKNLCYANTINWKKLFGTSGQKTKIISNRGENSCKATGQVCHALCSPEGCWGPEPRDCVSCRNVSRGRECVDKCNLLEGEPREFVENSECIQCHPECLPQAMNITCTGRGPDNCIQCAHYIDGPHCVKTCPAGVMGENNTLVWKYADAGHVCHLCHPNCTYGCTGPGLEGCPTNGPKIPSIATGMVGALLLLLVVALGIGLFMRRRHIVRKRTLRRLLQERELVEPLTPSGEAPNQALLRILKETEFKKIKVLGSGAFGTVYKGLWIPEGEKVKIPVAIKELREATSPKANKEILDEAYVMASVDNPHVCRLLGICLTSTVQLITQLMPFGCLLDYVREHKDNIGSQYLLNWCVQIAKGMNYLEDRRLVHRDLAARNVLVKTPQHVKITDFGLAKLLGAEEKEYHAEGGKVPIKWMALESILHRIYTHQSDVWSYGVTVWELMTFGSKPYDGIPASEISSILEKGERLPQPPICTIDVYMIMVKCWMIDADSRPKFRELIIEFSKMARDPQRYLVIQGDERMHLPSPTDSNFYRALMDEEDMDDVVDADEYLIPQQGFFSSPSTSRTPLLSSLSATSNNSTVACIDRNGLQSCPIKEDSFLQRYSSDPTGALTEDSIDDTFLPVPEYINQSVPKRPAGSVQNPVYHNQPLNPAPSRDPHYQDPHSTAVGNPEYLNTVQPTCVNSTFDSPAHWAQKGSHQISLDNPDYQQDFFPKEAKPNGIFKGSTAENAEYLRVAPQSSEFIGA

Turning to `CN1C=C(C(=O)OCCS(C)(=O)=O)C(C(=O)OCCS(C)(=O)=O)=CC(CCCO)=CC1c1cccs1` (stereo not given), the composite z-score in assay [1] was -0.122; in assay [2], -0.18; in assay [3], -0.707; in assay [5], 0.395; in assay [6], 0.891; in [7], 0.56. For the same compound, the composite z-score was 0.663 in assay [8]; 0.537 in assay [9]; -0.558 in assay [10]; 0.358 in assay [11]; 0.716 in assay [13]; -0.524 in assay [14]. Moreover, the composite z-score is -0.676 in [15]; -0.0161 in assay [16]; -0.0011 in assay [17]; -0.036 in [18]; 0.151 in [19]; -0.515 in assay [20]. For the same compound, the z-score in assay [4] is -0.601 (inactive); in [12] it was -0.911.
Take `CC(C)N1CC=CC23O[C@@H]4/C=C\CCCOC(=O)C4[C@H]2C(=O)N(CCCO)[C@@H]3C1=O` (stereo not given in full): the composite z-score in assay [1] is 2.12; in [2] it was -0.201; in assay [3] it was 0.787; in assay [5], -0.352; in assay [6], -0.762; in assay [7], -1.64. Besides, the composite z-score was -1.07 in [8]; -1 in assay [9]; 0.967 in [10]; -0.0197 in [11]; -1.83 in assay [13]; -0.311 in assay [14]. In addition, the composite z-score in assay [15] was 0.412; in [16], -0.14; in [17] it was -0.0959; in assay [18], 0.0824; in assay [19], -0.0239; in assay [20] it was -2.18. Moreover, the z-score was 0.073 (inactive) in assay [4] and -0.597 in [12].
As for `O=C1N(CCS(=O)(=O)c2ccccc2)Cc2ccccc2[C@@H]2OC(c3ccc(OCCCO)cc3)=N[C@]12Cc1ccccc1`, the composite z-score in assay [1] worked out at 1.61; in assay [2], 1.22; in assay [3] it was 1.14; in assay [5], 1.37; in [6] it was 1.33; in assay [7], 0.267. In addition, the composite z-score was 1.33 in [8]; 0.797 in [9]; 0.49 in assay [10]; 0.427 in assay [11]; 0.533 in assay [13]; 1.88 in assay [14]. Further, the composite z-score in assay [15] was 0.189; in assay [16], 0.0614; in assay [17], 0.191; in assay [18] it was 0.998; in assay [19] it was 1.16; in assay [20], 2.73. Further, the z-score in assay [4] was -0.127 (inactive); in [12] it was -1.4.
As for `CCN(CC)c1ccc(N2CC=CC34O[C@@H]5C=CCOC(=O)[C@@H]5[C@H]3C(=O)N(C(C)CO)[C@@H]4C2=O)cc1` (stereo not given in full), the composite z-score in assay [1] was -0.928; in [2], 0.0831; in assay [3], 0.495; in [5], -0.749; in assay [6] it was -2.21; in assay [7], -1.5. The composite z-score in assay [8] was -1.5; in [9] it was -1.01; in assay [10], 0.509; in assay [11], -1.09; in assay [13] it was -1.21; in [14], -1.1. For the same compound, the composite z-score in assay [15] is -0.201; in [16], -0.154; in [17], -0.153; in assay [18], 0.166; in [19], -0.438; in assay [20], 0.0517. Further, the z-score was -0.405 (inactive) in assay [4] and -0.533 in [12].
Regarding `CC1CC/C=C\[C@H]2OC34C=CCN(C(C)C)C(=O)[C@H]3N(C(CO)C(C)C)C(=O)[C@@H]4C2C(=O)O1` (stereo not given in full), the composite z-score is -0.144 in assay [1]; 0.0383 in assay [2]; 0.228 in assay [3]; -0.505 in assay [5]; -0.95 in assay [6]; -0.818 in [7]. For the same compound, the composite z-score is -0.253 in assay [8]; -0.429 in [9]; 0.64 in [10]; -1.48 in [11]; -0.944 in assay [13]; -1 in [14]. Moreover, the composite z-score is -0.339 in [15]; -0.202 in assay [16]; -0.0626 in [17]; -0.178 in assay [18]; 0.193 in assay [19]; -2.8 in assay [20]. The values for the z-score in assay [4] and in assay [12] were -0.0607 (inactive) and -0.403, respectively.
With `C=C(COC)/C(=C/C[C@H](OC(C)=O)c1cccc(OCCO)c1)c1cc(C(=O)OC)ccc1OC`, the composite z-score in assay [1] was 0.84; in assay [2], 0.0919; in assay [3], -0.143; in assay [5], 1.21; in assay [6] it was 0.656; in assay [7] it was 0.0086. Moreover, the composite z-score was 1.33 in [8]; 1.47 in assay [9]; 0.981 in assay [10]; -0.109 in assay [11]; 0.38 in assay [13]; -0.547 in [14]. Moreover, the composite z-score is -0.377 in [15]; -0.0556 in [16]; -0.0146 in [17]; -0.201 in [18]; 0.188 in [19]; -0.284 in [20]. In addition, the z-score is -4.8 (inactive) in [4] and -4.08 in [12].
